Here are results for 34 compounds from PubChem BioAssay (NCATS).

Results filed as inconclusive are left out. Unmarked numbers belong to inactive results. The source made the active and inactive calls. The call rests on the fitted dose curve; in most records, active means well fitted inhibition curve with a large enough effect; inconclusive means small, poorly fitted or top-dose-only effect; inactive means flat fitted curve, though single readings scatter.
On the % scale 0 is the no-effect control and ±100 the full control effect; potency means the concentration at half of the fitted maximal effect.

Chain of Voltage-gated inwardly rectifying potassium channel KCNH2 (Homo sapiens) (Q12809 whole entry, looked up): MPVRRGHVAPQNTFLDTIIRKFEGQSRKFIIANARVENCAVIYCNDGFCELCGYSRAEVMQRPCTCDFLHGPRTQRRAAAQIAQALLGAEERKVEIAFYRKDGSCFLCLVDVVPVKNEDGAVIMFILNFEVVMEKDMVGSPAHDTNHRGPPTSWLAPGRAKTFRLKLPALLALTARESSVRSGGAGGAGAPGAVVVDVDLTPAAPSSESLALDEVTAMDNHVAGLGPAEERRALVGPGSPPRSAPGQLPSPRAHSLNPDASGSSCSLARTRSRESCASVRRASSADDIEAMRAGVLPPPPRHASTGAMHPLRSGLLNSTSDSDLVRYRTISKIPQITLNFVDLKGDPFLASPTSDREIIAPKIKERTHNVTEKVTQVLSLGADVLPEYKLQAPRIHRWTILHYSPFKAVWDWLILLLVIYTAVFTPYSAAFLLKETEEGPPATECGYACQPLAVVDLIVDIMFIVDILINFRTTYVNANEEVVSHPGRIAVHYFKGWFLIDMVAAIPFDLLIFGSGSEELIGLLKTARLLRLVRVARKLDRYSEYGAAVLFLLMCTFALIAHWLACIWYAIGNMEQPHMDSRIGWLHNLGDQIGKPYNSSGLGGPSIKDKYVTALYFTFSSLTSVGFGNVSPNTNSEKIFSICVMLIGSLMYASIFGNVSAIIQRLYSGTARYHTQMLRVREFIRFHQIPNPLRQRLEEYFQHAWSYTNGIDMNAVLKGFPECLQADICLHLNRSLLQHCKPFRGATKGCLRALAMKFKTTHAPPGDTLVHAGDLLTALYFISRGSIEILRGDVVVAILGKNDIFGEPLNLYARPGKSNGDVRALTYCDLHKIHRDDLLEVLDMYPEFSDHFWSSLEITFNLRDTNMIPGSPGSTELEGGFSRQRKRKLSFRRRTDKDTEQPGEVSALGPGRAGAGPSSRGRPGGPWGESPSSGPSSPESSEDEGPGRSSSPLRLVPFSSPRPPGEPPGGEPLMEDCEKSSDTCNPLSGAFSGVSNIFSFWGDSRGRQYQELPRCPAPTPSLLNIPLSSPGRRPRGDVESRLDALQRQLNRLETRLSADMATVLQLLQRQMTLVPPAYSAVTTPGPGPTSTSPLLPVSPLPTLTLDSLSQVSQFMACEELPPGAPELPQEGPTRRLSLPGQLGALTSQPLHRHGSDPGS

This test concerns the target Voltage-gated inwardly rectifying potassium channel KCNH2 (Homo sapiens) (UniProt Q12809). Kind of test: qHTS Assay for Small Molecule Inhibitors of the Human hERG Channel Activity (AID 588834).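 Further: lower thallium flux fluorescence means stronger hERG block; nearly all actives have a fitted effect of over 50% in size.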 On activity change, negative = inhibition: top concentration of the series differs between compounds. Conditions: U2OS BacMam hERG, FluxOR thallium flux fluorescence; series mostly up to 46.1 µM; activity change, negative = inhibition: at the top concentration. The gist of the method:
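Concentration-response qHTS measuring drop in thallium-sensitive dye signal. U2OS cells carrying BacMam hERG; compound exposure ~10 min, then stimulation buffer and 2 min read at 1 sec intervals.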
Background: qHTS replaces the single test concentration by a dilution series.
Consider `Cc1cc(CC(C)CC(C)(C)C)n(O)c(=O)c1` (centres undefined) (tested in a mixture with another compound), for which the “activity change, negative = inhibition” value was 29.2%.

For the compound `CC1(C)S[C@@H]2[C@H](NC(=O)C(C(=O)O)c3ccsc3)C(=O)N2[C@H]1C(=O)O` (some centres undefined), the “activity change, negative = inhibition” value is 6.7%.

With `CO[C@@H]1[C@@H](O[C@@H]2O[C@H](C)[C@@H](O[C@H]3C[C@@](C)(O)[C@@H](O)[C@H](C)O3)[C@H](N(C)C)[C@H]2O)[C@@H](CC=O)C[C@@H](C)[C@@H](O[C@@H]2CC[C@H](N(C)C)[C@@H](C)O2)/C=C/C=C/C[C@@H](C)OC(=O)C[C@H]1O`, the “activity change, negative = inhibition” value was -1.02% [at 20.6 µM].

For the compound `CC(Cc1ccc(O)c(O)c1)C(C)Cc1ccc(O)c(O)c1` (centres undefined), the “activity change, negative = inhibition” value was 4.16%.

For `C/C1=C2N=C(/C=C3N=C(/C(C)=C4\[N-][C@@](C)([C@@H]5N=C1[C@](C)(CCC(=O)NCC(C)OP(=O)(O)O[C@H]1[C@@H](O)[C@@H](n6cnc7cc(C)c(C)cc76)O[C@@H]1CO)[C@H]5CC(N)=O)[C@@](C)(CC(N)=O)[C@@H]4CCC(N)=O)[C@@](C)(CC(N)=O)[C@@H]\3CCC(N)=O)C(C)(C)[C@@H]/2CCC(N)=O.CC(=O)O.[Co]` (some centres undefined), the “activity change, negative = inhibition” value was 2.33%.

Regarding `N[C@H](C(=O)O)[C@@H]1CC(Cl)=NO1`, the “activity change, negative = inhibition” value was 15.1%.

Turning to `CCCCCC(CC)COC(=O)CC(C(=O)OCC(CC)CCCC)S(=O)(=O)O` (centres undefined), the “activity change, negative = inhibition” value was 0.0918%.

In the case of `CC[N+](CC)(CC)CCC(O)(c1ccccc1)C1CCCCC1` (centres undefined), the “activity change, negative = inhibition” value is 2.59% [at 20.6 µM].

Regarding `COC(=O)[C@H]1[C@H]2C[C@@H]3c4[nH]c5ccccc5c4CCN3C[C@H]2C[C@@H](OC(=O)c2cc(OC)c(OC)c(OC)c2)[C@@H]1OC`, the Potency was 0.355 µM (active).

Take `CC(C)NCC1CCc2cc(CO)c([N+](=O)[O-])cc2N1` (centres undefined): the “activity change, negative = inhibition” value is -3.01% [at 20.6 µM].

For the compound `CN1CCC(CN2c3ccccc3Sc3ccccc32)C1` (centres undefined), the Potency was 12.6 µM (active).

For the compound `Nc1c(Br)cc(Br)cc1CNC1CCC(O)CC1` (centres undefined), the “activity change, negative = inhibition” value is -5.18%.

Take `C[C@]12O[C@H](C[C@]1(O)CO)n1c3ccccc3c3c4c(c5c6ccccc6n2c5c31)CNC4=O`: the “activity change, negative = inhibition” value was 10.3%.

Consider `CCN(CC)CCOc1ccc(-c2nc3cc(Cl)ccc3s2)cc1`, for which the Potency was 5.01 µM (active).

As for `C=C(NC(=O)C(=C)NC(=O)c1csc(C2=N[C@@H]3c4csc(n4)[C@H]4NC(=O)c5csc(n5)[C@H]([C@](C)(O)[C@@H](C)O)NC(=O)[C@H]5CSC(=N5)C(=CC)NC(=O)C([C@@H](C)O)NC(=O)c5csc(n5)[C@]3(CC2)NC(=O)[C@H](C)NC(=O)C(=C)NC(=O)[C@H](C)NC(=O)C([C@@H](C)CC)NC2C=Cc3c([C@H](C)O)cc(nc3C2O)C(=O)O[C@@H]4C)n1)C(N)=O` (some centres undefined), the “activity change, negative = inhibition” value was -18.2% [at 20.6 µM].

In the case of `CC(=O)OCC(=O)[C@@]1(O)CC[C@H]2[C@@H]3C[C@H](C)C4=CC(=O)C=C[C@]4(C)[C@H]3[C@@H](O)C[C@@]21C`, the “activity change, negative = inhibition” value is -4.28%.

As for `Cc1cn([C@H]2C[C@H](O)[C@@H](CO)O2)c(=O)[nH]c1=O`, the “activity change, negative = inhibition” value is 11%.

`CC[C@@H](C(=O)O)[C@@H]1O[C@@H]([C@@H](C)[C@H](O)[C@H](C)C(=O)[C@H](CC)[C@H]2O[C@]3(C=C[C@@H](O)[C@]4(CC[C@@](C)([C@H]5CC[C@](O)(CC)[C@H](C)O5)O4)O3)[C@H](C)C[C@@H]2C)[C@@H](C)C[C@@H]1C`: the “activity change, negative = inhibition” value is 22.8%.

In the case of `C[C@]12CCC(=O)C=C1CC[C@@H]1[C@@H]2[C@@H](O)C[C@@]2(C)[C@H]1CC[C@]2(O)C(=O)COP(=O)(O)O`, the “activity change, negative = inhibition” value is 6.35%.

Consider `COc1cc2c(cc1O)CCN[C@]21CS[C@@H]2c3c(OC(C)=O)c(C)c4c(c3[C@H](COC1=O)N1[C@@H]2[C@H]2c3c(cc(C)c(OC)c3O)C[C@@H]([C@@H]1O)N2C)OCO4`, for which the “activity change, negative = inhibition” value was 3.31%.

Take `CCCCCCC(O)C/C=C/CCCCCCCC(=O)O` (centres undefined): the “activity change, negative = inhibition” value was 17.1%.

`C=C1CC[C@@H]2[C@](C)(CO)[C@H](O)CC[C@@]2(C)[C@@H]1C/C=C1/C(=O)OC[C@H]1O`: the “activity change, negative = inhibition” value was 10.7%.

For the compound `C=CCSSSCC=C`, the “activity change, negative = inhibition” value is 8.49%.

Turning to `C[C@H](CCC(=O)O)[C@H]1CC[C@H]2[C@@H]3[C@H](O)C[C@@H]4C[C@H](O)CC[C@]4(C)[C@H]3CC[C@]12C`, the “activity change, negative = inhibition” value was 6.09% [at 20.6 µM].

Take `CCCCCCCCCCCC[n+]1ccc2ccccc2c1`: the Potency is 3.16 µM (active).

In the case of `C[C@@H]1CCC2[C@@H](C)[C@@H](O)O[C@@H]3O[C@@]4(C)CC[C@@H]1[C@@]23OO4` (some centres undefined), the “activity change, negative = inhibition” value was -3.9%.

Consider `CCC1OC(=O)C[C@@H](O)[C@H](C)[C@@H](O[C@@H]2O[C@H](C)C[C@H](N(C)C)[C@H]2O)[C@@H](CC=O)C[C@@H](C)C(=O)/C=C/[C@]2(C)OC2C1C` (some centres undefined), for which the “activity change, negative = inhibition” value is 5.84%.

As for `Nc1ncnc2c1ncn2[C@@H]1O[C@H](COP(=O)(O)OP(=O)(O)OP(=O)(O)O)[C@@H](O)[C@H]1O`, the “activity change, negative = inhibition” value was -2%.

For `CCCC(=O)O[C@]1(C(=O)COC(C)=O)CC[C@H]2[C@@H]3C[C@H](F)C4=CC(=O)C=C[C@]4(C)[C@@]3(F)[C@@H](O)C[C@@]21C`, the “activity change, negative = inhibition” value is 4.86%.

`CC[C@@]1(O)C(=O)OCc2c1cc1n(c2=O)Cc2cc3c([N+](=O)[O-])cccc3nc2-1`: the “activity change, negative = inhibition” value was -18.2%.

Take `CC1(C)O[C@@H]2C[C@H]3[C@@H]4CCC5=CC(=O)C=C[C@]5(C)[C@H]4[C@@H](O)C[C@]3(C)[C@]2(C(=O)CO)O1`: the “activity change, negative = inhibition” value was 16.8%.

In the case of `CO[C@H]1C=CO[C@@]2(C)Oc3c(C)c(O)c4c(O)c(c5c(c4c3C2=O)=NC2(CCN(CC(C)C)CC2)N=5)NC(=O)/C(C)=C\C=C/[C@H](C)[C@H](O)[C@@H](C)[C@@H](O)[C@@H](C)[C@H](OC(C)=O)[C@@H]1C`, the “activity change, negative = inhibition” value is 8.6%.

Take `COC(F)(F)C(Cl)Cl`: the “activity change, negative = inhibition” value was 5.46%.

`C[C@@H]1[C@H](O)[C@@H](C)/C=C/C=C\C=C\C=C\C=C\C=C\C=C\[C@H](O[C@@H]2O[C@H](C)[C@@H](O)[C@H](N)[C@@H]2O)C[C@@H]2O[C@](O)(C[C@@H](O)C[C@@H](O)[C@H](O)CC[C@@H](O)C[C@@H](O)CC(=O)O[C@H]1C)C[C@H](O)[C@H]2C(=O)O` (stereo in doubt): the “activity change, negative = inhibition” value is 16.6%.
